Measurements from PubChem BioAssay (NCATS).
Several values for one entry are separate records, joined by “and”; a condition that tells them apart may be missing. Equal entries are not always repeated. Records with an inconclusive call do not appear. Entries that show only a call come without a potency. Activity calls are given as the source filed them. Calls follow the shape of the dose curve; as a rule, active = well fitted cell-killing curve with a large enough effect; inconclusive = small, poorly fitted or top-dose-only effect; inactive = flat fitted curve, though single readings scatter.

Assay: qHTS of pediatric cancer cell lines to identify multiple opportunities for drug repurposing: Primary screen for BT-12 cells (AID 1347101); also: nearly all actives have a fitted effect of over 25% in size
Conditions: BT-12 viability, CellTiter-Glo luminescence, 48 h; series mostly up to 57.3 µM
Procedure, shortened: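 Cells (500-1,000/well) rested 5 h, then received compounds for 48 h; metabolically active cells were measured by CellTiter-Glo luminescence. Final concentrations spanned up to 46 µM (MIPE, 11-point) or 0.59 nM-46 µM (NPC, 8-point) in primary screens, 11-point in follow-ups.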
Potency is read from the fitted curve at half-maximal effect.

SMILES | Potency
CCCCC1C(=O)N(c2ccccc2)N(c2ccccc2)C1=O | inactive
COC1CCC(N(C(=O)C2CCC(C)CC2)c2cc(C3=CCCCC3)sc2C(=O)O)CC1 (stereo not given) | inactive
CCc1ccc(C=C2SC(=S)NC2=O)cc1 | inactive
NS(=O)(=O)c1cccc2c1C(=O)c1cccc(O)c1C2=O | 0.273 µM (active)
Cc1nnc(C(C)C)n1C1C[C@H]2CC[C@@H](C1)N2CC[C@H](NC(=O)C1CCC(F)(F)CC1)c1ccccc1 (stereo not given in full) | inactive
Cc1nc(N)sc1-c1ccnc(Nc2ccc(N3CCOCC3)cc2)n1 | 24.3 µM (active)
O=C(CCCCCCC(=O)Nc1ccccc1)NO | 6.92 µM (active) and 17.2 µM (active)
CC(C)NCC(O)COc1cccc2[nH]ccc12 (stereo not given) | inactive
O=C1NC(=O)C(c2ccccc2)(c2ccccc2)N1 | inactive
CON=C(C(=O)N[C@@H]1C(=O)N2C(C(=O)OCOC(=O)C(C)(C)C)=C(C=Cc3scnc3C)CS[C@H]12)c1csc(N)n1 | inactive
c1cc(-c2sc(-c3ccncc3)c(-c3ccncc3)c2-c2ccncc2)ccn1 | inactive
CN1C[C@H]2c3ccccc3Oc3ccc(Cl)cc3[C@@H]2C1 | inactive
Clc1ccc(C(c2ccc(Cl)cc2)n2cc[n+](CC(OCc3ccc(Cl)cc3Cl)c3ccc(Cl)cc3Cl)c2)cc1 (stereo not given) | 21.7 µM (active)
OC[C@@H](O)[C@H](O)[C@H](O)[C@@H](O)CO | inactive
C=C1C(=O)[C@@]23C(CC[C@@H]1[C@H]2O)[C@@]12CO[C@]3(O)[C@@H](O)[C@@H]1C(C)(C)CC[C@@H]2O (stereo not given in full) | 3.43 µM (active)
